These results are taken from PubChem BioAssay (NCI).

Test systems include HCT-15 colon; HT29 colon; SNB-75 CNS; SNB-19 CNS; U251 CNS; PC-3 prostate; SK-MEL-5 melanoma; UACC-62 melanoma; LOX IMVI melanoma; SK-MEL-28 melanoma; SK-MEL-2 melanoma; EKVX NSCLC; SN12C renal; UO-31 renal; ACHN renal; CAKI-1 renal; A498 renal; CCRF-CEM leukemia; MOLT-4 leukemia; TK-10 renal.
Common to all, as to test: NCI-60 one-dose screen, 48 h (100 = growth as untreated, 0 = no growth, -100 = all killed)
Conditions in all cases: 10 µM unless noted

Several values for one entry are separate records, joined by “and”; a condition that tells them apart may be missing. Equal entries are not always repeated. This is part of a sample that, as a whole, favours compounds with a hit. Of some 83,000 tested, about 20% had one in any assay.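 Single-dose data. Exposure time 48 hours. Values below 10 considered active.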 Activity calls are given as the source filed them.

In the case of `COc1cc(-c2nccc3cc4c(cc23)OCO4)cc(OC)c1OC`, the growth with HCT-15 colon is 22.1% (inactive) and 27.9% (inactive); in the test on HT29 colon it was 1.74% (active) and 5.6% (active); in the test on SNB-75 CNS, 10.8% (inactive) and -9.99% (active); with SNB-19 CNS, 38.3% (inactive) and 38.8% (inactive); in the test with U251 CNS it was 40.6% (inactive) and 24.1% (inactive); with PC-3 prostate, 29.5% (inactive). In addition, the growth is 6.67% (active) in the test on SK-MEL-5 melanoma; 34.2% (inactive) and 28.3% (inactive) with UACC-62 melanoma; 32.2% (inactive) and 29.6% (inactive) in the test with LOX IMVI melanoma; 57.5% (inactive) and 39.8% (inactive) in the test on SK-MEL-28 melanoma; 9.15% (active) with SK-MEL-2 melanoma; 68.4% (inactive) and 63.5% (inactive) with EKVX NSCLC. Also, the growth was 39% (inactive) and 47.3% (inactive) in the test with SN12C renal; 50.8% (inactive) and 44.4% (inactive) with UO-31 renal; 36.2% (inactive) and 40.2% (inactive) in the test on ACHN renal; 20% (inactive) and 30.8% (inactive) in the test on CAKI-1 renal; 41.3% (inactive) and 20.1% (inactive) in the test on A498 renal; 34.2% (inactive) and 34.4% (inactive) with CCRF-CEM leukemia. In addition, the growth in the test with MOLT-4 leukemia was 39.4% (inactive) and 17.7% (inactive).

Take `O=CC(O)C(O)C(O)CO` (stereo unspecified): the growth with HCT-15 colon was 100% (inactive); with HT29 colon, 113% (inactive) and 102% (inactive); with SNB-75 CNS, 104% (inactive) and 97.8% (inactive); with SNB-19 CNS, 103% (inactive) and 113% (inactive); in the test with U251 CNS, 102% (inactive) and 105% (inactive); with PC-3 prostate, 41.2% (inactive) and 98.4% (inactive). Further, the growth with SK-MEL-5 melanoma is 87.1% (inactive) and 103% (inactive); with UACC-62 melanoma it was 96.6% (inactive) and 117% (inactive); with LOX IMVI melanoma, 99.5% (inactive) and 100% (inactive); with SK-MEL-28 melanoma, 104% (inactive) and 109% (inactive); with SK-MEL-2 melanoma, -27.3% (active); in the test on EKVX NSCLC it was 114% (inactive). In addition, the growth in the test on SN12C renal was 95.5% (inactive) and 109% (inactive); in the test with UO-31 renal, 90.7% (inactive) and 78.5% (inactive); in the test on TK-10 renal it was 125% (inactive) and 107% (inactive); with ACHN renal it was 98.7% (inactive) and 98.1% (inactive); with CAKI-1 renal, 106% (inactive) and 117% (inactive); in the test on CCRF-CEM leukemia, 79.8% (inactive) and 98% (inactive). Also, in the test on MOLT-4 leukemia, the growth was 122% (inactive) and 87.4% (inactive).

On to `CN(Cc1ccccc1)Cc1ccccc1`, for which the growth is 103% (inactive) in the test on HCT-15 colon; 102% (inactive) with HT29 colon; 87.4% (inactive) in the test with SNB-75 CNS; 106% (inactive) in the test with SNB-19 CNS; 99% (inactive) with U251 CNS; 103% (inactive) in the test with PC-3 prostate. The growth was 104% (inactive) in the test on SK-MEL-5 melanoma; 101% (inactive) in the test on UACC-62 melanoma; 95.1% (inactive) in the test on LOX IMVI melanoma; 110% (inactive) in the test on SK-MEL-28 melanoma; 104% (inactive) in the test on SK-MEL-2 melanoma; 102% (inactive) in the test with EKVX NSCLC. Besides, the growth in the test with UO-31 renal is 93% (inactive); in the test on TK-10 renal, 88.2% (inactive); in the test with ACHN renal, 108% (inactive); in the test with CAKI-1 renal, 93.9% (inactive); with A498 renal, 114% (inactive); in the test with CCRF-CEM leukemia it was 115% (inactive). Also, in the test with MOLT-4 leukemia, the growth is 122% (inactive).

For `CCOc1ccc2c(S(=O)(=O)O)cccc2c1[N+](=O)[O-]`, the growth was 103% (inactive) and 108% (inactive) with HCT-15 colon; 105% (inactive) and 117% (inactive) in the test on HT29 colon; 85.7% (inactive) and 93.8% (inactive) in the test with SNB-75 CNS; 108% (inactive) and 112% (inactive) in the test with SNB-19 CNS; 101% (inactive) and 99.9% (inactive) with U251 CNS; 93.4% (inactive) and 87.4% (inactive) in the test with PC-3 prostate. In addition, the growth in the test on SK-MEL-5 melanoma was 108% (inactive); in the test with UACC-62 melanoma, 101% (inactive) and 110% (inactive); in the test on LOX IMVI melanoma, 105% (inactive) and 102% (inactive); with SK-MEL-28 melanoma it was 113% (inactive) and 118% (inactive); with SK-MEL-2 melanoma it was 117% (inactive) and 109% (inactive); with EKVX NSCLC, 99.2% (inactive) and 88.5% (inactive). For the same molecule, the growth in the test on UO-31 renal was 71.5% (inactive) and 79.1% (inactive); in the test on TK-10 renal, 104% (inactive) and 126% (inactive); with ACHN renal it was 103% (inactive) and 105% (inactive); with CAKI-1 renal, 87% (inactive) and 96.1% (inactive); in the test on A498 renal, 95% (inactive) and 116% (inactive); in the test with CCRF-CEM leukemia it was 90.6% (inactive) and 107% (inactive). In the test with MOLT-4 leukemia, the growth was 86.8% (inactive) and 96.4% (inactive).
